High-throughput results deposited in PubChem BioAssay by several laboratories.
RecA intein inh = Mtb RecA intein splicing inhibition; AID 2221; inhibition, % (concentration not given with the values); 0.75% of 290,000 active; cell-free RecA intein splicing, fluorescence; P9WHJ3; in the data active means inhibition above about 30%; inconclusive means no clear call, values can overlap the other calls;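 further: 0% = vehicle wells and 100% = reference inhibitor control wells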
CCHFV vOTU inh = blocks the CCHF virus ovarian tumor domain protease. CCHFV vOTU protease, Pep-AMC fluorescence. 0.55% of 370,000 active. inhibition, % at 11.5 µM. AID 651958; further: 0% = vehicle wells with enzyme and 100% = no enzyme wells
GDH-TPI inh = counter-screen for M. tuberculosis FBA inhibitors: GDH-TPI coupled enzymes; GDH-TPI coupled enzyme counterscreen, NADH absorbance; inhibition, % at 4.8 µM; 1.2% of 360,000 active; AID 588335;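 further: 0% = DMSO wells and 100% = wells lacking the enzyme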
Mtb FBA inh = inhibitors of M. tuberculosis fructose-bisphosphate aldolase; purified M. tuberculosis FBA, fluorescence read-out; inhibition, % at 1 µM; P9WQA3; 2.3% of 360,000 active; in the data active means inhibition above about 27%;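 further: 0% = vehicle and 100% = reference inhibitor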
Target sequence (P9WQA3 whole entry, looked up): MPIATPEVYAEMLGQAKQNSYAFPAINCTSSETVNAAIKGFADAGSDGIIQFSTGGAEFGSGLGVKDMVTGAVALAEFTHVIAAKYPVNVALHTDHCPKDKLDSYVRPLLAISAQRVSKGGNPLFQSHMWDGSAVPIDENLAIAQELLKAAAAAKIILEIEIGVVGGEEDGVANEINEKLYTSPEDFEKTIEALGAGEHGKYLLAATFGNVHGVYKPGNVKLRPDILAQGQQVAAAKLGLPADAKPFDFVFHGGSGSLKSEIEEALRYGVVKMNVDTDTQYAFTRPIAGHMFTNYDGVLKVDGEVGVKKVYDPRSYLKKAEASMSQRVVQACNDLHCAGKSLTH
Mtb bLac sens = beta-lactam sensitization of Mtb H37Rv; M. tuberculosis H37Rv growth with meropenem, percent inhibition; inhibition, % at 25 µM; 0.27% of 330,000 active; call rule not given here;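 further: growth measured after seven days incubation then overnight dye step; 0% = bacteria only wells and 100% = bacteria with antibiotic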
Starred values were filed as active, the others as inactive; i = inactive; ? = inconclusive; . = not tested or not shown; + = active, no number. A selection: hits, their analogues and other compounds. The true share with any hit is near 4.2%. Unless noted, no stated cut-off is given here; in the data, active means inhibition above about 30%; inactive means the rest.

SMILES	RecA intein inh	CCHFV vOTU inh	GDH-TPI inh	Mtb FBA inh	Mtb bLac sens
Cc1ccc(-n2c3nc(=O)[nH]c(=O)c-3cc3c(C)nn(-c4ccccc4)c32)c(C)c1	-1	-108	21	+	3
Cc1cc(=O)n2ccccc2c1C#N	-62	-217	25	+	-9
CCCC(=O)Nc1nnc(/C=C/c2ccccc2)s1	-2	-8	26	19	4
COc1ccc(/C=N/NC(=O)c2ccc(Cn3cc([N+](=O)[O-])cn3)o2)cc1O	-4	11	37*	0	5
COc1ccc2c(c1OC)C(=O)N1N=C(c3ccccc3)CC21 (configuration not stated)	0	10	20	-2	11
COC(=O)[C@]12C[C@H](CC(=O)NCc3ccccc3)C(=O)N(Cc3ccco3)C1=C[C@H](C(C)C)O[C@@H]2C1CC1	.	11	.	.	.
Cc1ccc(/C=N/Nc2ccc3c(C(F)(F)F)cc(C(F)(F)F)nc3n2)cc1	-2	.	-3	0	6
Nc1c(S(=O)(=O)c2cccs2)c2nc3ccccc3nc2n1Cc1cccs1	4	-20	13	119*	0
COc1ccc(OC)c2sc(N(CCN(C)C)C(=O)/C=C/c3cccs3)nc12	-3	-2	33*	4	85
C=C(C)COc1ccc2c(C)c(CC(=O)N3C[C@H]4C[C@@H](C3)c3cccc(=O)n3C4)c(=O)oc2c1	-3	-53	29	114*	-3
S=c1nc(-c2ccccc2)c(-c2ccccc2)n[nH]1	2	-6	18	0	5
CCOC(=O)c1sc(N/N=C/c2ccc(N(C)C)cc2)nc1C	-3	19	18	3	13
CC(Oc1ccccc1)c1ccnc2nc(N3CCOCC3)nn12 (configuration not stated)	2	-23	9	16	-4
O=[N+]([O-])c1ccc2c(c1)nc1n2CCN(c2ccccc2)C1	26	-4	3	-2	-5
Cc1cc(C)[n+](-c2ccc(C(C)C)cc2)c2[nH]c(=O)[nH]c(=O)c12	-4	-309	11	+	4
O=C(Nc1c(-c2ccc(C(F)(F)F)cc2)nc2ncccn12)c1ccc(F)cc1	.	22	.	.	.
CC1(C)CC(N2CCN(c3ccccc3)CC2)=CC(=[N+]2CCCC2)C1	6	0	45*	-6	4
COc1cccc(NC(=O)COc2ccc(C(=S)N3CCN(C)CC3)cc2OC)c1	-1	-6	10	-1	-3
Cc1ccc(C(=O)N/C(=C\c2cccnc2)c2nc3ccccc3[nH]2)cc1	-1	3	29	2	-6
O=Cc1ccc(-c2ccc(C(=O)O)cc2)o1	-3	20	42*	8	-8
CC(=O)CC[C@H]1CC[C@]2(CCCN(C(=O)C(C)(C)C)C2)O1	.	-2	.	.	.
COc1ccccc1/C=C/C1(C(=O)NC2CCCC2)CC(=O)N1c1ccc(C)cc1 (configuration not stated)	34*	6	0	1	-7
Nc1c(C(=O)NCc2ccco2)c2nc3ccccc3nc2n1Cc1ccccc1	-146	-112	8	112*	32
Cc1ccc(CSCC2Nc3ccc(C(=O)N4CCN(c5cccc(C)c5)C(C)C4)cc3NC2=O)cc1 (configuration not stated)	29	.	.	.	51
CN(C)c1ccc(Cn2c(=O)n(Cc3ccc(C(=O)NCC4COC4)cc3)c(=O)c3ccccc32)cc1	.	-5	.	.	.
SMILES	RecA intein inh	CCHFV vOTU inh	GDH-TPI inh	Mtb FBA inh	Mtb bLac sens
C=CCc1c(C)nc(SC)nc1Nc1ccc(C(C)=O)cc1	29	13	48*	-3	99
CCOC(=O)N1CCN(C(=O)C[C@@H]2C(=O)N(CCc3ccc(Cl)cc3)/C3=C/CCCCC[C@@]32C(=O)OCC)CC1	.	10	.	.	.
Cc1ccc(N(CCC#N)C(=O)CCl)cc1C	56*	-15	-3	1	99
O=[N+]([O-])c1ccc(N2CCOCC2)cc1NCc1ccccc1	-3	12	13	-7	16
COc1ccc(OC)c(C=NNC(=O)c2ccc(NS(=O)(=O)c3cccs3)cc2)c1	.	-9	39*	16	-1
COC(=O)CSc1nnc(-c2cccs2)o1	.	-3	.	.	.
COC(=O)c1[nH]c2cc(OC)c(OC)cc2c1NC(=O)c1cccc(OC)c1	-22	5	32*	-2	20
Cc1ccc(NC(=O)C2CCCN(S(=O)(=O)c3c(C)noc3/C=C/N(C)C)C2)cc1F (configuration not stated)	.	-11	40*	0	7
O=C(/C=C/NCc1cccnc1)c1ccc(Br)cc1	0	-6	54*	-3	-1
CC1(C)CC(=O)C=C(Nc2ccc([N+](=O)[O-])cc2)C1	2	15	47*	-3	-5
COc1ccc(C(=O)NCCNc2nc3cc(C)cc(C)c3cc2C#N)c(OC)c1	.	-20	.	.	.
Cc1ccccc1-n1c2nc(=O)n(C)c(=O)c-2cc2ccccc21	-202	-120	21	131*	-11
CCOC(=O)c1cc2ccc3ccccc3c2oc1=O	i	-373	8	+	7
C/C(=C\c1cccs1)C(=O)c1c(C)cc(C)[nH]c1=O	0	-1	53*	2	0
Cc1cc2nc3c(c(=O)n2[nH]1)CCCC3	0	3	-5	16	-3
CNC(=O)C[C@H]1CC[C@H]2[C@@H](COc3ccc(NC(=O)Nc4ccccc4)cc3C(=O)N2C)O1	.	-2	.	.	.
O=C(N/N=C/c1cccc(C(F)(F)F)c1)c1ccccc1O	0	-10	22	-2	3
Cc1c(NCc2ccncc2)cccc1C(=O)O	1	5	2	3	4
Cc1ccc(-c2c(C#N)c(N)n(-c3ccc(C)cc3)c(=O)c2C#N)cc1	-3	6	40*	2	-13
O=S(=O)(N/N=C\C=C\c1ccccc1)c1ccccc1	2	3	31*	-5	12
CC(=O)c1c(COC(=O)c2cccc(C)c2)nc2ccccc2[n+]1[O-]	.	3	31*	2	0
CC1(C)Cc2c(sc(NC(=O)c3ccco3)c2C#N)CO1	4	8	31*	-1	-4
Cc1ccc(-c2nc3ncccn3c2NC(=O)c2cccc(C)c2)cc1	.	-19	.	.	.
COc1ccc(/C=C(\NC(=O)c2ccccc2)C(=O)N/N=C/c2cccnc2)cc1	4	5	39*	-2	-2
N#Cc1c(N)n(-c2cccc(C(=O)O)c2)c2nc3ccccc3nc12	-213	-376	43*	+	2
SMILES	RecA intein inh	CCHFV vOTU inh	GDH-TPI inh	Mtb FBA inh	Mtb bLac sens
COc1ccc(CN2CCC(CNC(=O)Nc3ccccc3)CC2)cc1	.	5	.	.	.
C=CCN1C(=O)[C@@H](CC(=O)NCc2ccc(OC)c(OC)c2)[C@]2(C(=O)OCC)CCCCC/C=C/12	.	-5	.	.	.
Fc1ccccc1-c1n[nH]c(=S)n1N=Cc1ccc(-c2ccccc2)cc1	.	8	.	.	.
Oc1c(Cl)cc(CN2CCOCC2)c2cccnc12	.	5	0	0	100
O=C(O)c1ccccc1NS(=O)(=O)c1ccc(NN=Cc2ccccc2F)c([N+](=O)[O-])c1	.	17	32*	-1	-3
Nc1nc(NCCO)nc(NCC2CCCO2)c1[N+](=O)[O-] (configuration not stated)	0	8	37*	-1	2
CC1CCN(c2ccc(C(=O)O)cc2NS(=O)(=O)c2ccc(Cl)s2)CC1	.	13	.	.	.
